Bioassay records: PubChem BioAssay, several laboratories
FBA Mtb inh: Mtb FBA enzyme inhibitors, primary screen, biochemical, fluorescence, strain H37Rv | inhibition, % at 1 µM | purified M. tuberculosis FBA, fluorescence read-out | 360,000 compounds, 2.3% hits; in the data active = inhibition above about 27%;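 note: 0% = vehicle and 100% = reference inhibitor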
Target sequence (P9WQA3 whole entry, looked up): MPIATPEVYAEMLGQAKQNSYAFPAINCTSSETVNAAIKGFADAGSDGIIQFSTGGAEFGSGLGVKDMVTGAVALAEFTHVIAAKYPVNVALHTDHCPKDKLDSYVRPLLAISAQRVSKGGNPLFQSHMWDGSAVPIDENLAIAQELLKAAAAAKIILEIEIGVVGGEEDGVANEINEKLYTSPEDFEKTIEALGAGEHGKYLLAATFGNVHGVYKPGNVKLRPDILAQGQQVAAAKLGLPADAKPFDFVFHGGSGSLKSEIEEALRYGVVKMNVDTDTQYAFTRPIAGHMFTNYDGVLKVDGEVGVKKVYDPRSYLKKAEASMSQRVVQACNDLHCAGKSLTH
GDH-TPI inh: GDH-TPI coupling enzyme inhibitors, primary screen, artefact control for M. tuberculosis FBA inhibitor project, biochemical, absorbance, full deck | GDH-TPI coupled enzyme counterscreen, NADH absorbance | inhibition, % at 4.8 µM | 360,000 compounds, 1.2% hits | AID 588335, 2011; in the data active = inhibition above about 30%;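 note: 0% = DMSO wells and 100% = wells lacking the enzyme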
UGM FP inh: M. tuberculosis UGM enzyme inhibitors, primary screen, biochemical, fluorescence polarization, single point; UDP-galactopyranose mutase (Mycobacterium tuberculosis (strain ATCC 25618 / H37Rv)), …; purified UGM, fluorescence polarization probe displacement; inhibition, % at 10 µM; 320,000 compounds, 0.06% hits; AID 504406, 2011; in the data active = inhibition above about 10%, passing the limit was not always enough
RecA splice inh: Mtb RecA intein splicing inhibitors, primary screen, biochemical, fluorescence, HTS. Protein RecA (Mycobacterium tuberculosis (strain ATCC 25618 / H37Rv)), P9WHJ3. cell-free RecA intein splicing. inhibition, % (no concentration beside the values). 290,000 compounds, 0.75% hits. AID 2221, 2009; in the data active = inhibition above about 30%;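 note: 0% = vehicle wells and 100% = reference inhibitor control wells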
Rv3671c protease: Rv3671c serine protease inhibitors, primary screen, biochemical, fluorescence polarization, M. tuberculosis H37Rv. inhibition, % at 5.96 µM. 320,000 compounds, 0.048% hits. AID 2606, 2010; in the data active = inhibition above about 38%;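 note: extracellular domain of Rv3671c used as enzyme; 0% = enzyme with DMSO and 100% = no enzyme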
Mtb betalactam: beta-lactam sensitization of Mtb H37Rv, H37Rv; M. tuberculosis H37Rv growth with meropenem, percent inhibition; inhibition, % at 25 µM; 330,000 compounds, 0.27% hits; call rule not given here;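 note: growth measured after seven days incubation then overnight dye step; 0% = bacteria only wells and 100% = bacteria with antibiotic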
An asterisk follows results filed as active; / = no result shown; + = active, no number. Sampled rows, rich in hits. Any-hit rate of the full collection: about 4%.

SMILES | FBA Mtb inh | GDH-TPI inh | UGM FP inh | RecA splice inh | Rv3671c protease | Mtb betalactam
S=C1NC[C@H](CC2CCCCC2)N1CCc1cccc2ccccc12 | 0 | 2 | 1 | 9 | -14 | 5
CCOC(=O)c1c(N)n(CCOC(=O)c2cccs2)c2nc3ccccc3nc12 | 173* | 18 | 2 | -2 | -193 | 95
O=S(=O)(c1ccccc1)c1nc(-c2cccs2)oc1NCC1CCCO1 (centres undefined) | -1 | 22 | 0 | 6 | -1 | -5
CCOC(=O)N1CCC(Nc2c(-c3ccc(C)cc3)c(=O)c2=O)CC1 | -3 | 36* | -1 | -2 | -1 | -6
COc1ccccc1N1CC(C(=O)Nc2ccc(C)c(S(=O)(=O)N3CCOCC3)c2)CC1=O (centres undefined) | -1 | -1 | 4 | / | 4 | 1
CC1(c2ccccn2)Nc2ccccc2-c2nc3ccccc3n21 (centres undefined) | 112* | 23 | -3 | -14 | -4 | 5
CCOc1cc(/C=N/N=C(/N)c2nonc2N)cc(Br)c1OCc1ccc(Cl)cc1 | 1 | 32* | -1 | 0 | -31 | -3
COC(=O)/C=C1\SC(=NC(=O)c2cccc(Cl)c2)NC1=O | 7 | 7 | / | 9 | -8 | 5
Cc1ccccc1OCCn1cc(C(=S)N2CCN(C)CC2)c2ccccc21 | 0 | 3 | -1 | 4 | 1 | 4
O=C(CCl)Nc1cccc(-c2cnc3ccccc3n2)c1 | 4 | 11 | -2 | 46* | -16 | 98
COc1ccc(/C=N/Nc2nc(C(=O)O)cs2)cc1 | 0 | 34* | -2 | -4 | 6 | -3
COC(=O)c1cccc2c1NC(=O)C2=O | 1 | 10 | 2 | 6 | -13 | -1
CCc1ccccc1N1C(=O)[C@@H]2Cc3ccccc3CN2C1=O | -2 | -2 | -3 | -1 | 4 | -7
CC(=O)c1ccc(Oc2ncnc3sccc23)cc1 | -2 | 12 | -1 | -1 | -7 | 5
Cc1ccc(/C=N/Nc2nc(C(C)(C)C)cs2)o1 | -1 | 1 | 0 | 3 | 7 | 7
O=C(N/C(=C\c1ccc(Br)cc1)c1nc2ccccc2[nH]1)c1ccco1 | 2 | 47* | 1 | 1 | 8 | -3
N#Cc1c(C(F)(F)F)cc(-c2cccs2)nc1SCc1cccnc1 | 16 | 4 | 0 | -8 | 4 | 6
CCn1c(=S)sc2c(=O)[nH]c(SCC(=O)Nc3cc(OC)ccc3OC)nc21 | -2 | 34* | -4 | -5 | -2 | 3
Nc1c(C(=O)N/N=C/c2ccc(Cl)cc2)cnn1-c1ccccc1 | 1 | 12 | 0 | 1 | -17 | 2
Cc1ccccc1N/N=C/c1sc(=O)n(Cc2cccc(C(=O)O)c2)c1Cl | -2 | 39* | -4 | 10 | -4 | 21
Cc1ccc(C)c(S(=O)(=O)Nc2ccc(C(=O)N3CC(C)OC(C)C3)cc2)c1 (centres undefined) | 0 | -3 | 0 | / | -2 | 2
CC1(C)CC(=O)C(C=Nc2ccc3cn[nH]c3c2)=C(O)C1 | 4 | 39* | -2 | 4 | -6 | -7
O=C(Cn1ccccc1=O)c1cccs1 | -2 | -2 | 0 | 1 | 6 | 1
Cn1c2ccccc2c2cc(C(=O)NNS(=O)(=O)c3ccc(F)cc3)sc21 | 23 | 34* | -1 | 7 | -9 | 19
COC(=O)C/C=N/N=C1/NC(=O)/C(=C/C(=O)O)S1 | -4 | 35* | -2 | -2 | 5 | -2
SMILES | FBA Mtb inh | GDH-TPI inh | UGM FP inh | RecA splice inh | Rv3671c protease | Mtb betalactam
Cc1ccc(-c2cc(-c3ccccc3)[nH]c(=S)c2C#N)cc1 | 1 | -1 | 0 | 9 | -1 | -1
CCN(CCC#N)c1ccc(/C=N/Nc2nc(C)cc(=O)[nH]2)c(C)c1 | 8 | 45* | -1 | -4 | 10 | -3
O=C(O)Cn1cnc2scc(-c3cccs3)c2c1=O | 5 | -6 | 1 | 1 | 2 | 4
CCOC(=O)N1CCN(c2c(-c3ccc(C)cc3)c(=O)c2=O)CC1 | 2 | 34* | 0 | / | -7 | 9
Cc1oc2c(O)c(O)ccc2c(=O)c1-c1ccc(Cl)cc1 | -2 | 15 | -1 | -5 | 4 | 4
Cc1ccc(NCc2nnc(SCC(=O)c3ccc4c(c3)OCCO4)o2)c(C)c1 | 0 | 7 | 1 | 1 | -1 | 5
CC(=O)N/C(=N\c1nc(C)cc(C)n1)Nc1ccccc1Cl | 2 | 7 | / | -1 | / | /
O=C(Nc1ccc(S(=O)(=O)NC2=NCCCCC2)cc1)c1cc(F)c(F)cc1Cl | 1 | 0 | / | / | / | /
COc1ccc(S(=O)(=O)N(C)C[C@H]2Oc3c(NC(=O)Cc4ccccc4)cccc3C(=O)N([C@H](C)CO)C[C@@H]2C)cc1 | 2 | 7 | 1 | / | 6 | 2
O=C(O)c1cccc2c1C(=O)c1ccc(-c3ccc(OC(F)(F)F)cc3)cc1S2(=O)=O | 2 | 32* | 3 | / | 4 | 4
CN(C)c1ccc(/C=N/NC(=O)c2ccn(C)n2)cc1 | -3 | 33* | -1 | -2 | 8 | -7
CCCc1[nH]nc2c1C(c1ccc(OCCN3CCOCC3)c(OC)c1)C(C#N)=C(N)O2 (centres undefined) | 5 | 10 | 4 | 32* | 7 | 0
COc1cccc(CNC(=O)CC(NC(=O)c2ccccc2)c2ccccc2)c1 (centres undefined) | 1 | -6 | -2 | -1 | 7 | -7
CCN(CC)C(=O)[C@H]1C[C@H](CC(=O)NC/C=C(\C)CCC=C(C)C)C(=O)N2CCc3c([nH]c4cc(CCC(=O)N(C)C)ccc34)[C@]12C | 1 | -1 | / | / | / | /
NC1=NC(=O)/C(=C/c2cccs2)S1 | -2 | 32* | -2 | / | 0 | 10
COc1ccccc1/C=C/C(=O)OCC(=O)Nc1cc(C(F)(F)F)ccc1N1CCOCC1 | -1 | 17 | / | 0 | / | /
CCOC(=O)COc1ccc(/C=C2\C(=O)NC(=S)N(c3ccc(OC)cc3)C2=O)cc1OC | 0 | 5 | 1 | -2 | -8 | 0
Cc1c(CC(=O)N2CCN(C(=O)C3COc4ccccc4O3)CC2)c(=O)oc2cc(O)cc(O)c12 (centres undefined) | 177* | 17 | 1 | -106 | -3 | -2
C=C(C)Cn1c2ccc(NC(=O)NCc3ccccc3)cc2c(=O)n1C | 166* | -11 | / | / | / | /
COC(=O)/C=C1\S/C(=N/NC(=O)c2ccccc2)NC1=O | -3 | 30 | 1 | 11 | 1 | 2
Cc1ccc(C(=O)/C=C/NCc2ccc(F)cc2)cc1 | 1 | 26 | 1 | -1 | -7 | 3
COc1ccc2cc(C(=O)C3CCCN(C(=O)CSc4nnc(C)o4)C3)ccc2c1 (centres undefined) | 126* | 17 | -1 | 0 | -12 | -2
CCN(C(=O)COC(=O)c1cc(Cl)ccc1OC)c1c(N)n(Cc2ccccc2)c(=O)[nH]c1=O | 8 | 5 | 12* | / | 0 | 2
